Compound activity as filed in PubChem BioAssay.
Hits are enriched below; roughly 4.4% of the tested compounds scored in any of these assays.
Mot1-301 SUMO – inhibitors of SUMOylation pathway: yeast Mot1-301 growth rescue | S. cerevisiae Mot1-301 growth rescue, ATP luminescence, 38.5C; percent above DMSO median, 100 means doubled | growth rescue, % at 18.8 µM | actives 1% (n = 320,000);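 active means every valid replicate shows activation above 250% relative to neutral control wells; inactive means the rest, any valid replicate at or below 250%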;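 further: OY570 slx delta 5 strain wells were the positive control but not used for scaling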
TIM10 inh – inhibits growth of TIM10 yeast strain; S. cerevisiae TIM10 strain growth, BacTiter-Glo luminescence, 24 h; inhibition, % at 10 µM; actives 1.4% (n = 330,000);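 active means inhibition of 40% or more at the single tested concentration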;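 further: wild-type TIM10 isogenic control strain grown at permissive 25 °C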
PfHsp90 yeast 2 – growth inhibition of yeast expressing Plasmodium Hsp90 | S. cerevisiae expressing PfHsp90, BacTiter-Glo ATP, 48 h; yeast lacking PDR1 and PDR3 efflux regulators | inhibition, % at 9.4 µM | actives 0.32% (n = 310,000) | AID 504621;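 active means every replicate shows inhibition above about 80%, whatever the replicate mean, limit read from the data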;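 further: 0% = DMSO neutral controls and 100% = 20 µM radicicol positive controls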
tim23-1 inh – growth inhibitors of tim23-1 mutant yeast; AID 463212; inhibition, % at 20 µM; actives 1.3% (n = 330,000); S. cerevisiae tim23-1 growth, BacTiter-Glo luminescence, 24 h;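 active means growth inhibition of the mutant yeast at or above 50%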;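 further: temperature-sensitive mutant grown at 25 °C; plate controls were DMSO-treated mutant yeast for no effect and medium wells lacking yeast for full effect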
tim10-1 inh – inhibits growth of tim10-1 mutant yeast; S. cerevisiae tim10-1 ts strain growth, BacTiter-Glo, 24 h; inhibition, % at 20 µM; actives 2.2% (n = 330,000);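 active means inhibition of at least 40%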;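 further: mutant grown at 25 °C; 0% = DMSO wells with yeast and 100% = wells holding no yeast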
tim23-1 confirm – tim23-1 yeast growth inhibition, confirmed. AID 463218. shares compounds with tim23-1 inh. inhibition, % at 20 µM. S. cerevisiae tim23-1 growth, BacTiter-Glo luminescence, 24 h. actives 83% (n = 4,400);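 active means inhibition above about 39% in either of two replicate wells at 20 µM, limit read from the data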;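 further: temperature-sensitive tim23-1 mutant grown at 25 °C; 0% = DMSO wells with yeast and 100% = medium wells without yeast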
Numbers without * were called inactive; i = inactive; x = no result shown.

SMILES	Mot1-301 SUMO	TIM10 inh	PfHsp90 yeast 2	tim23-1 inh	tim10-1 inh	tim23-1 confirm
COc1ccccc1C(=O)COC(=O)Cc1ccccc1F	42.0	13.6	-18.2	52.2*	19.4	53.5*
Cc1ccccc1NC(=O)CSc1nnc2ccc(-c3cccnc3)nn12	-3.7	-2.0	-0.8	2.7	9.0	x
N#CCCn1cc(C(=O)Nc2cccc(C(=O)O)c2)c(-c2ccc(Cl)cc2)n1	4.3	-8.3	-23.6	9.5	5.7	x
Cn1nnnc1Sc1ncnc2scc(-c3ccccc3Br)c12	-7.1	-4.8	16.0	15.2	-3.4	x
COc1ccc(NC(=O)CSc2nc(C)cs2)c([N+](=O)[O-])c1	3.9	-7.9	5.7	10.3	-14.6	x
CCCc1nn(-c2ccccc2)c2c1C(c1cccs1)C(C#N)=C(N)O2 (stereo unspecified)	-2.4	29.0	14.9	51.3*	36.1	43.7*
COc1cc(/C=C/[N+](=O)[O-])ccc1OC(=O)/C=C/c1ccc(F)cc1	37.2	26.4	-17.7	54.7*	35.3	51.3*
CC(NC(=O)/C(C#N)=C/c1ccco1)c1ccccc1 (stereo unspecified)	-14.9	-25.8	21.0	6.5	-5.4	x
Cc1[nH]c(=O)nc(SCc2cccc(Cl)c2)c1C#N	1.2	3.0	6.0	6.6	10.5	x
CCCCN(CC)c1nc(N)c2c(N)nc(OCC)cc2c1C#N	-31.4	13.4	6.8	56.0*	23.3	43.9*
FC(F)(F)c1cccc(Sc2nc(-c3ccccc3)nnc2C(F)(F)F)c1	430.9	15.2	4.0	21.8	39.5	x
CCC(C)c1ccc(OCc2ccc(C(=O)O)o2)cc1 (stereo unspecified)	4.8	3.6	6.6	-7.4	-9.9	x
CC1(C)CC2CC(C)(CN2S(=O)(=O)c2ccc(F)cc2F)C1 (stereo unspecified)	80.5	30.3	x	51.6*	39.8	48.6*
CC(=O)N(Cc1ccc(Cl)cc1)c1cnccn1	-25.9	-8.6	11.5	11.5	15.1	x
Oc1ccc(-c2nccc(-c3cccs3)n2)cc1	x	20.4	x	56.7*	8.0	57.5*
CC(=O)c1ccc(N2CCN(C(=S)Nc3cccc(Cl)c3)CC2)cc1	99.7	0.9	-5.5	96.2*	9.4	10.9
O=C(Nc1ccccc1)OC1CCC2CC1CCC2OC(=O)Nc1ccccc1 (stereo unspecified)	-16.1	15.3	-1.3	53.0*	1.9	38.5
COc1cc2c(cc1OC)/C(=C/C(=O)N1CCOCC1)NC(C)(C)C2	7.1	-8.2	x	-12.0	-6.6	x
Cc1nc2ccc(S(=O)(=O)Nc3cc(-c4nc5cccnc5s4)ccc3C)cc2s1	-6.5	4.2	66.8	60.3*	36.5	55.0*
Cc1cc(C)cc(C(=O)Nc2ccc3[nH]c(=O)[nH]c3c2)c1	365.8	-7.0	0.8	7.6	6.1	x
COc1ccc2cc(C(=O)N3CCN(c4ccccc4OC)CC3)[nH]c2c1	2.8	32.7	8.2	58.5*	31.7	53.0*
CCOC(=O)C1CCN(S(=O)(=O)c2cn(C)cn2)CC1	-8.0	13.7	1.6	-6.3	-8.1	x
COc1cc2c(cc1NC(=O)CN1CCN(S(=O)(=O)c3ccc(C)cc3)CC1)oc1ccccc12	-2.9	-14.5	0.0	-7.8	12.0	x
COc1ccc(Cl)cc1NC(=O)c1nnn(CC(=O)Nc2ccc(C)c(C)c2)c1N	-8.4	-16.9	10.2	-8.8	-15.6	x
CCn1c(SCC(=O)Nc2ccc(NC(C)=O)cc2)nc2c1c(=O)n(C)c(=O)n2C	-7.7	-16.6	13.8	7.3	-5.7	x
SMILES	Mot1-301 SUMO	TIM10 inh	PfHsp90 yeast 2	tim23-1 inh	tim10-1 inh	tim23-1 confirm
CC(=O)c1ccc(N2CCC(C(=O)O)CC2)cc1	i	13.2	7.8	11.2	-7.0	x
CN(C(=O)COC(=O)C12CC3CC(CC(Cl)(C3)C1)C2)c1ccccc1	28.5	26.4	x	56.2*	23.0	44.1*
Cc1nn(-c2ccccc2)c(C)c1C(=O)OCc1ccc(C#N)cc1	173.7	-11.6	-19.7	20.7	12.1	x
O=C(Nc1cccc(F)c1)N1CC=C(c2ccc(Cl)cc2)CC1	18.6	37.4	10.2	59.1*	37.1	72.1*
C/C(=N\NC(=O)c1ccc(Cl)cc1)c1ccccn1	24.8	22.5	-16.8	50.3*	6.2	44.6*
COc1ccc(OC)c(NC(=O)c2csc(Cl)c2OC)c1	2.1	25.9	-8.8	59.2*	23.3	43.9*
